Assay results: PubChem BioAssay AID1159580 (chemical genetic matrix, 2015)
Values joined by “and” are separate entries in the source; they are usually repeats but may differ in a detail not shown here. Equal entries are not always repeated. Out of some 5,500 compounds screened, about 2,000 (36%) were called active. Not shown: some 18% with an inconclusive outcome. Cut-off read from the data, not from the text of the source: active = normalized growth mostly below about 0.91 (no sharp cut-off); inconclusive = no clear call, values can overlap the other calls; inactive = mostly above about 0.92. The list shows a part of the results.

Experiment: chemical genetic growth profiling, strain panel (AID 1159580);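 note: tested at 20 µM; growth read once vehicle control cultures reached saturation at 30 °C; 1 = growth at the plate median or of vehicle wells; lower values mean less growth of the strain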
Settings: S. cerevisiae deletion strains, growth OD

Measured: normalized growth

O=C(N[C@@H](CO)[C@H](O)c1ccc([N+](=O)[O-])cc1)C(Cl)Cl
inactive: locus YAL013W, strain DEP1, active compounds read low 1 | locus YAL021C, strain ccr4, active compounds read low 1.01 | locus YAL026C, strain drs2, active compounds read low 1.03 | locus YAL030W, strain snc1, active compounds read low 0.999 | locus YBL061C, strain skt5, active compounds read low 0.995 | locus YBR009C, strain hhf1, active compounds read low 1.03 | locus YBR021W, strain FUR4, active compounds read low 1.03 | locus YBR023C, strain chs3, active compounds read low 1.02 | locus YBR171W, strain sec66, active compounds read low 1.02 | locus YBR229C, strain ROT2, active compounds read low 1 | locus YBR231C, strain swc5, active compounds read low 1.01 | locus YBR279W, strain paf1, active compounds read low 1.02 | locus YCL011C, strain gbp2, active compounds read low 1.02 | locus YCL016C, strain dcc1, active compounds read low 1.02 | locus YCL029C, strain bik1, active compounds read low 1.03 | locus YCL061C, strain MRC1, active compounds read low 0.998 | locus YCL069W, strain vba3, active compounds read low 1.02 | locus YCR088W, strain abp1, active compounds read low 1.02 | locus YDL005C, strain med2, active compounds read low 1 | locus YDL035C, strain GPR1, active compounds read low 0.997 | locus YDL040C, strain nat1, active compounds read low 1.01 | locus YDL074C, strain BRE1, active compounds read low 1.03 | locus YDL101C, strain DUN1, active compounds read low 1.01 | locus YDL134C, strain PPH21, active compounds read low 1 | locus YDL185W, strain tfp1, active compounds read low 1.01 | locus YDL192W, strain arf1, active compounds read low 1.01 | locus YDR001C, strain nth1, active compounds read low 1.02 | locus YDR069C, strain doa4, active compounds read low 1.02 | locus YDR101C, strain arx1, active compounds read low 1.01 | locus YDR137W, strain rgp1, active compounds read low 1.03 | locus YDR150W, strain NUM1, active compounds read low 0.997 | locus YDR159W, strain sac3, active compounds read low 0.982 | locus YDR162C, strain NBP2, active compounds read low 1 | locus YDR195W, strain ref2 1.09 | locus YDR297W, strain sur2, active compounds read low 1.02 | locus YDR318W, strain mcm21, active compounds read low 1.01 | locus YDR334W, strain swr1, active compounds read low 1 | locus YDR335W, strain msn5, active compounds read low 1.01 | locus YDR388W, active compounds read low 1.01 | locus YDR392W, strain spt3, active compounds read low 0.981 | locus YDR502C, strain sam2, active compounds read low 1.01 | locus YEL003W, strain gim4, active compounds read low 1.01 | locus YEL037C, strain rad23, active compounds read low 1.01 | locus YEL061C, strain CIN8 (second series), active compounds read low 1.02 | locus YEL061C, strain CIN8, active compounds read low 0.996 | locus YER015W, strain faa2, active compounds read low 1.02 | locus YER016W, strain bim1, active compounds read low 1.01 | locus YER110C, active compounds read low 1.01 | locus YER111C, strain swi4, active compounds read low 1.02 | locus YER155C, strain BEM2 (second series), active compounds read low 0.993 | locus YER155C, strain BEM2, active compounds read low 1 | locus YER167W, strain BCK2, active compounds read low 0.987 | locus YFR010W, strain ubp6, active compounds read low 1.02 | locus YGL078C, strain dbp3, active compounds read low 1 | locus YGL086W, strain mad1, active compounds read low 0.994 | locus YGL167C, strain pmr1, active compounds read low 1.01 | locus YGL173C, strain kem1, active compounds read low 1.03 | locus YGL227W, strain vid30, active compounds read low 1.04 | locus YGL240W, strain doc1, active compounds read low 0.983 | locus YGL248W, strain PDE1, active compounds read low 0.998 | locus YGL253W, strain hxk2, active compounds read low 1.03 | locus YGR078C, strain PAC10, active compounds read low 1.02 | locus YGR135W, strain pre9, active compounds read low 1.01 | locus YGR229C, strain SMI1, active compounds read low 0.994 | locus YGR252W, strain gcn5, active compounds read low 0.947 | locus YHR013C, strain ard1, active compounds read low 1.01 | locus YHR027C, strain rpn1, active compounds read low 1.02 | locus YHR030C, strain SLT2, active compounds read low 0.998 and 0.975 | locus YHR079C, strain IRE1 (second series), active compounds read low 1.02 | locus YHR079C, strain IRE1, active compounds read low 1 | locus YHR094C, strain hxt1, active compounds read low 1.01 | locus YHR129C, strain ARP1, active compounds read low 1.01 | locus YHR142W, strain chs7, active compounds read low 1.05 | locus YHR200W, strain rpn10, active compounds read low 1.01 | locus YIL066C, strain RNR3, active compounds read low 1.01 | locus YIL073C, strain SPO22, active compounds read low 0.964 | locus YIL125W, strain kgd1, active compounds read low 0.998 | locus YIR030C, strain dcg1, active compounds read low 1.01 | locus YJL092W, strain hpr5, active compounds read low 1.02 | locus YJL095W, strain BCK1 (second series), active compounds read low 1.02 | locus YJL095W, strain BCK1, active compounds read low 1.04 and 0.945 | locus YJL115W, strain asf1, active compounds read low 1.01 | locus YJL129C, strain trk1, active compounds read low 1.01 | locus YJL134W, strain LCB3, active compounds read low 1 | locus YJL154C, strain vps35, active compounds read low 1.03 | locus YJL164C, strain tpk1, active compounds read low 1.03 | locus YJL166W, strain qcr8, active compounds read low 1.02 | locus YJL168C, strain set2, active compounds read low 1.01 | locus YJL187C, strain SWE1 (second series), active compounds read low 1.02 | locus YJR043C, strain POL32, active compounds read low 1.03 | locus YJR066W, strain TOR1, active compounds read low 0.962
